Bioassay records (PubChem)
The sample as a whole holds a higher share of hits than the screen did.
TbPYK inhibitor: qHTS of Trypanosoma Brucei Inhibitors | pyruvate kinase (Trypanosoma brucei), Q57TT1 | TbPYK enzyme, Kinase-Glo Plus ATP luminescence, 45 min | Potency, µM (titrated, usually from 76.8 µM), actives largely listed as inhibitors | 410,000 compounds, 0.12% hits | AID 624173, 2012; note: nearly all actives have a fitted effect of over 50% in size
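Activity of T. brucei pyruvate kinase was followed by Kinase-Glo Plus luminescence after the enzyme reacted 45 min at room temperature with 130 uM ADP (final) and substrate. Test compounds were added before ADP at multiple concentrations.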
LmPK inhibitor: qHTS Assay for Inhibitors of Leishmania Mexicana Pyruvate Kinase (LmPK); purified LmPK, Kinase-Glo ATP luminescence, 1 h; Potency, µM (top dose mostly 57.5 µM), actives largely listed as inhibitors; 290,000 compounds, 0.37% hits
Target sequence (Q27686 whole entry, looked up): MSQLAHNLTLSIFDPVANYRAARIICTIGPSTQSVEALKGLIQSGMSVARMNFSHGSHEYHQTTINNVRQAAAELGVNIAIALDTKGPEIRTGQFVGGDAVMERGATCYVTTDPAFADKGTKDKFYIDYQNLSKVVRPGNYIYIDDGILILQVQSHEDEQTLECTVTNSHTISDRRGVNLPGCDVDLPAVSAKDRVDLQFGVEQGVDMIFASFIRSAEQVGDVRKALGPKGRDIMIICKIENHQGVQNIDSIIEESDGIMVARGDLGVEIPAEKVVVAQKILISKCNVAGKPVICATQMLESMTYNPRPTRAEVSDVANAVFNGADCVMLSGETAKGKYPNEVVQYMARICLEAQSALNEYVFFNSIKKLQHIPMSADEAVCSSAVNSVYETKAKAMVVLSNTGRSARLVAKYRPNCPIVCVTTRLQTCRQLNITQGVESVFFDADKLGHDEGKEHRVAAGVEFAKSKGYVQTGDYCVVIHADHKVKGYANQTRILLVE
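Pyruvate kinase activity monitored as ATP production (luciferase luminescence). Conditions: 0.1 nM enzyme, 0.5 mM PEP, 0.1 mM ADP, 1 h, RT; normalized against uninhibited and no-enzyme wells.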
SARS PLP yeast: qHTS of Yeast-based Assay for SARS-CoV PLP. 330,000 compounds, 0.19% hits. S. cerevisiae expressing SARS-CoV PLpro, growth rescue. Potency, µM (series often up to 32.9 µM), hits mostly activators; calls by dose curve; note: nearly all actives have a fitted effect of over 55% in size
NS1 function inh: qHTS Assay for Inhibitors of Influenza NS1 Protein Function; Potency, µM (series often up to 46.1 µM); AID 2326, 2010; 270,000 compounds, 0.4% hits; calls by dose curve; note: actives are rising curves; nearly all actives have a fitted effect of over 50% in size
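Compounds were scored for reversing the slow growth caused by influenza A NS1 in S. cerevisiae, measured by optical density at 600 nm. Assay medium contained 2% galactose at pH 6.0; NS1-free yeast of the same strain were the positive control.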
Shiga toxin inh: A qHTS for Small Molecule Inhibitors of Shiga Toxin. Vero cells, Shiga toxin protein synthesis inhibition reporter. 290,000 compounds, 9.2% hits. inhibition, % at 38.7 µM; in the data active = inhibition mostly above about 28%, no sharp cut-off; inactive = mostly below about 43%
CHX counter: Cycloheximide Counterscreen for Small Molecule Inhibitors of Shiga Toxin | cell reporter, cycloheximide protein synthesis inhibition counterscreen | max response, % | 300,000 compounds, 12% hits; in the data active = max response mostly above about 13%, no sharp cut-off; inactive = mostly below about 14%; note: read at 38.3 µM for the half of the compounds with a filed dose
Of the large screens only hits and unclear results are named; the others gave an inactive call. Unless noted, calls come from the whole dose curve; as a rule, active = well fitted curve in the direction sought with a large enough effect; inconclusive = small, poorly fitted or top-dose-only effect, or another doubt; inactive = no such curve, though single readings can be large; an effect the other way counts as inactive or inconclusive.

Cc1cccc(NC(=O)C2C3C=CC(O3)C2C(=O)O)c1C (centres undefined)	none
CC(Oc1coc(CN2CCN(C(=O)c3ccco3)CC2)cc1=O)c1ccccc1 (centres undefined)	none (no result: LmPK inhibitor, NS1 function inh, Shiga toxin inh, CHX counter)
N#C/C(=C/c1cccnc1)c1ccccc1	none (no result: Shiga toxin inh)
COC(=O)C(c1ccccc1)N(Cc1cccc(CN(C(C(=O)OC)c2ccccc2)S(C)(=O)=O)c1)S(C)(=O)=O (centres undefined)	none
COc1ccccc1NC(=O)C(C)OC(=O)CCSc1ccc(F)cc1 (centres undefined)	none (no result: LmPK inhibitor, NS1 function inh, Shiga toxin inh, CHX counter)
COc1ccc2oc(C(=O)OCC(=O)N3CCCCC3C)c(C)c2c1 (centres undefined)	none (no result: LmPK inhibitor, NS1 function inh, Shiga toxin inh, CHX counter)
COc1ccc(OCC(O)COc2ccc(C(=O)O)cc2)cc1 (centres undefined)	none (no result: TbPYK inhibitor)
O=C(Nc1nc2ccccc2[nH]1)c1ccc(F)c(S(=O)(=O)N2CCOCC2)c1	Shiga toxin inh 44, CHX counter 50
CCOC(=O)c1cnn(-c2ccccc2)c1-n1cccc1C(=O)C(=O)Nc1ccccc1	Shiga toxin inh 43, CHX counter 21
COc1ccc(C2=NOC(CNC(=S)N3CCOCC3)C2)cc1 (centres undefined)	Shiga toxin inh 56.5, CHX counter 34.0
Cc1ccc(NC(=O)c2ncn(CCCNCCCc3ccccc3)n2)cc1C	none (no result: LmPK inhibitor, SARS PLP yeast, NS1 function inh, Shiga toxin inh, CHX counter)
O=C(N1CCOCC1)N1CCc2ccccc21	none
CCc1[nH]nc(C(=O)N2CCCC(Nc3ccc(C(C)C)cc3)C2)c1C (centres undefined)	SARS PLP yeast inconclusive
N/C(=N\O)c1ccc(Oc2ccccc2Cl)c([N+](=O)[O-])c1	none
CCc1cccc(C)c1NC(=O)CC(C)(C)CC(=O)O	none
O=C(CSc1nnnn1C1CCCC1)c1ccc2c(c1)OCCO2	CHX counter 33
CCc1[nH]nc(C(=O)N2CCCC(Nc3cccc(F)c3)C2)c1C (centres undefined)	Shiga toxin inh 66, CHX counter 31
CC(=O)/C(=C/N(C)C)C(=O)Nc1ccc(Cl)cc1Cl	none
O=C(c1ccc2nc(N3CCOCC3)sc2c1)N1CCC(Cc2ccccc2)CC1	none
CC(=O)Nc1ccc(S(=O)(=O)c2ccc(C)cc2)cc1	none
COc1ccc(NCC(=O)N/N=C(\C)c2cc3ccccc3o2)cc1	CHX counter 16 (no result: NS1 function inh)
COc1cc(/C=N/N=C2/C(=O)Nc3ccccc32)cc(OC)c1O	none
O=C(CSc1ccc(-c2ccc(Br)cc2)nn1)NC1CCCC1	none
O=C(CCSc1nnnn1-c1ccccc1)N1CCOCC1	Shiga toxin inh 36
Cc1nnc(NC(=O)C2(c3ccccc3)CCOCC2)s1	none
CC(=O)Nc1c(C(=O)N2CCOCC2)sc2nc3c(cc12)COC(C)(C)C3	none
COc1ccc(CNc2nc(NCc3ccc(OC)cc3)c3ncn(C4CCCCC4)c3n2)cc1	Shiga toxin inh 36.8, CHX counter 49.5 (no result: TbPYK inhibitor, LmPK inhibitor, SARS PLP yeast, NS1 function inh)
Nc1ccccc1-c1nc2ccccc2c(=O)o1	Shiga toxin inh 29, CHX counter 18
Cc1ccnc(N2C(=O)c3ccccc3C2O)c1 (centres undefined)	TbPYK inhibitor inconclusive, LmPK inhibitor inconclusive, CHX counter 38.8
CCOC(=O)c1cnc(-n2nc(C)cc2C)nc1NC	CHX counter 32
Cc1cccc(S(=O)Cc2ccc(C(=O)N3CCN(C(=O)c4ccco4)CC3)o2)c1 (centres undefined)	none
CCOC(=O)N1CCc2c(sc3c2c(=O)n(-c2ccc(CC)cc2)c(=O)n3Cc2cc(C)ccc2C)C1	none (no result: LmPK inhibitor, SARS PLP yeast, NS1 function inh, Shiga toxin inh, CHX counter)
COc1ccccc1N(CC(=O)N/N=C(\C)c1ccc(F)cc1)S(=O)(=O)c1ccccc1	none (no result: LmPK inhibitor, NS1 function inh, Shiga toxin inh, CHX counter)
Clc1ccccc1N1CCN(Cc2nnc(-c3ccccc3)o2)CC1	none (no result: LmPK inhibitor, SARS PLP yeast, NS1 function inh, Shiga toxin inh, CHX counter)
NC(=O)Cn1cc(/C=N\NS(=O)(=O)c2ccc(Cl)cc2)c2ccccc21	none
COc1ccccc1CN1CC(C(=O)N2CCOCC2)CCC1=O (centres undefined)	none
CCCOc1ccc(NC(=O)CC2C(=O)N(c3ccc(C)cc3)C(=O)N2C2CCCC2)cc1 (centres undefined)	none (no result: LmPK inhibitor, SARS PLP yeast, NS1 function inh, Shiga toxin inh, CHX counter)
Cc1cccc(C)c1NC(=O)CN1CCN(C(=O)CNC(=O)c2ccc(N3CCCC3=O)cc2)CC1	none (no result: LmPK inhibitor, NS1 function inh, Shiga toxin inh, CHX counter)
O=C(NCC(=O)c1ccccc1)OCc1ccc([N+](=O)[O-])cc1	CHX counter 29.6 (no result: Shiga toxin inh)
CCc1ccc(OCC(=O)NC(=S)Nc2ccc(F)cc2)c(Br)c1	none
Cc1ccc(S(=O)c2ccc([N+](=O)[O-])c3nonc23)cc1 (centres undefined)	TbPYK inhibitor 6.3µM (no result: LmPK inhibitor, SARS PLP yeast, NS1 function inh, Shiga toxin inh, CHX counter)
Cc1ccc(NC(=O)/C=C/c2cccs2)c([N+](=O)[O-])c1	Shiga toxin inh 63, CHX counter 41
Cc1c(C(=O)OCC(C)(C)CN(C)C)oc2ccccc12	Shiga toxin inh 86.6, CHX counter 43.8
O=C(CNC(=O)c1ccco1)NCC(=O)OCc1c(F)cccc1Cl	none
COc1ccc(/C=C/C(=O)c2ccc(C(=O)/C=C/c3ccc(OC)c(OC)c3)cc2)cc1OC	CHX counter 28
CC(=O)c1ccc(OCCCC(=O)NCCc2ccccc2)cc1	CHX counter 30.9
CCOc1nc(Nc2ccccc2F)nc(OCC)n1	CHX counter 20.0
Cc1cccc(NC(=O)Nc2ccc(Cl)cc2)n1	Shiga toxin inh 39, CHX counter 22
Clc1ccc(-c2nnc(COc3ncnc4sccc34)o2)cc1	Shiga toxin inh 34, CHX counter 34
O=C(COC(=O)/C=C/c1ccccc1)NCc1ccco1	none (no result: LmPK inhibitor, SARS PLP yeast, NS1 function inh, Shiga toxin inh, CHX counter)
